# Laboratory results reported in PubChem BioAssay (NCATS).
# Inconclusive results are not listed. A number with no mark means an inactive call. Calls of active or inactive are those of the source. The call rests on the fitted dose curve; in most records, active means well fitted curve in either direction with a large enough effect (not every such curve was filed as active); inconclusive means small, poorly fitted or top-dose-only effect, or another doubt; inactive means flat fitted curve, though single readings scatter. Peptide text beside a SMILES is read from it.
# Assay: Stat Signaling Pathway (AID 446);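 further: ME-180 cervical cancer cells given 40 pM IL-6 alongside compound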
# Details: ME-180 (cervical carcinoma) SIE beta-lactamase reporter, IL-6 stimulated, 5 h; series mostly up to 17.2 µM; activity, negative = inhibition: at the top concentration
# Experimental: NCGC Assay Overview: The IL-6/STAT signaling pathway was assayed in ME-180 cervical carcinoma cells by a beta-lactamase reporter gene controlled by a STAT Inducible Element (SIE). This reporter is induced by IL-6 at 40 pM AC50 and inhibited by the pan JAK inhibitor, 2-(1,1-Dimethylethyl)-9-fluoro-3,6-dihydro-7H-benz[h]-imidaz[4,5-f]isoquinolin-7-one, at approximately 10 nM AC50. Plated cells were incubated overnight and on the following day, stimulated with 40 pM IL-6 for 5 hrs. The assay was screened at the AC50 of IL-6 activation to identify both inhibitors and activators of IL-6/STAT signaling.
# NCGC Assay Protocol Summary: Cells were trypsinized, washed in assay medium (AM, OPTI MEM with 0.5% fetal bovine serum, 0.1 mM nonessential amino acids, 1 mM sodium pyruvate, 10mM HEPES pH 7.3, 100U/ml penicillin, and 100 ug/ml streptomycin) and suspended at 6 x 10e5/ml in AM. Approximately […] cells in 5 uL/well was dispensed into 1536 well plates and the cells were incubated overnight at 37 C. 23 nL of compound were delivered by a pin tool and 1 uL of IL-6 (40 pM final concentration in AM) was added. After centrifugation at 1000 rpm for less than a minute, plates were incubated at 37C for 5 hrs. One uL of detector mix (LiveBLAzerTM, Invitrogen) was added, the plates incubated at room temperature for 2.5 hrs, and fluorescence intensity at 460 and 530 nm emission was measured at 405 nm excitation by an Envision (Perkin Elmer) or Safire II (Tecan). Data were normalized by GeneData to the controls for AC90 stimulation (300 pM IL-6) and to AC90 inhibition (125 nM Jak inhibitor, 40 pM IL-6 in AM).
# On the % scale 0 is the no-effect control and ±100 the full control effect.
Compound,"activity, negative = inhibition",outcome
Cc1c(C)c2c(c(C)c1O)CC[C@@](C)(CCC[C@@H](C)CCC[C@@H](C)CCCC(C)C)O2,-0.492%,
O=C(O)CCC(=O)C(=O)O,2.09% [at 7.69 µM],
C[C@@H]1C[C@H]2[C@@H]3CCC4=CC(=O)C=C[C@]4(C)[C@@]3(F)[C@@H](O)C[C@]2(C)[C@@]1(O)C(=O)COP(=O)(O)O,-5.01%,
C[C@]12C=CC(=O)C=C1CC[C@@H]1[C@@H]2[C@@H](O)C[C@@]2(C)[C@H]1CC[C@]2(O)C(=O)COC(=O)CCC(=O)O,-6.02%,
CC1(C)S[C@@H]2[C@H](NC(=O)Cc3ccccc3)C(=O)N2[C@H]1C(=O)O,,inactive
CCOc1ccc2c(c1)C(C)=CC(C)(C)N2,-4.13%,
O=C1CSC2(CCN(CCCN3c4ccccc4Sc4ccc(Cl)cc43)CC2)N1,-11.1% [at 7.69 µM],
CC(C)(C)C(=O)OCOC(=O)[C@@H]1N2C(=O)[C@@H](N=CN3CCCCCC3)[C@H]2SC1(C)C,4.17%,
CC1(C)S[C@@H]2[C@H](NC(=O)[C@@H](NC(=O)N3CCNC3=O)c3ccccc3)C(=O)N2[C@H]1C(=O)O,-1.61%,
COC(=O)CCC(=O)CN,10.4%,
CCCC(=O)Nc1ncnc2c1ncn2[C@@H]1O[C@@H]2COP(=O)(O)O[C@H]2[C@H]1OC(=O)CCC,15.4%,
CC(C)N=c1cc2n(-c3ccc(Cl)cc3)c3ccccc3nc-2cc1Nc1ccc(Cl)cc1,5.27%,
CC(=O)N[C@@H](CC(=O)O)C(=O)N[C@@H](CCC(=O)O)C(=O)O (Ac-Asp-Glu-OH),5.15%,
CCN(CC)Cc1cc(Nc2ccnc3cc(Cl)ccc23)ccc1O,10.6%,
CN(C)CCCN1c2ccccc2C(C)(C)c2ccccc21,10.3% [at 7.69 µM],
CC[N+](C)(C)Cc1ccccc1Br,,inactive
CC(Cc1ccc(O)c(O)c1)C(C)Cc1ccc(O)c(O)c1 (centres undefined),-17.6%,
CC(=O)OCC(=O)[C@@]12OC3(CCCC3)O[C@@H]1C[C@H]1[C@@H]3CCC4=CC(=O)C=C[C@]4(C)[C@@]3(F)[C@@H](O)C[C@@]12C,-2.39%,
Cc1cc(C(=O)NNCc2ccccc2)no1,3.4%,
Cc1onc(-c2ccccc2)c1C(=O)N[C@@H]1C(=O)N2[C@@H]1SC(C)(C)[C@@H]2C(=O)O,2.35%,
COc1ccc(CCNC[C@H](O)c2ccc(O)cc2)cc1OC,5.43% [at 38 µM],
CN=C(NC#N)Nc1ccc(C2=NNC(=O)C[C@@H]2C)cc1,2.05% [at 38 µM],
CCCC(=O)O[C@]1(C(=O)COC(C)=O)CC[C@H]2[C@@H]3C[C@H](F)C4=CC(=O)C=C[C@]4(C)[C@@]3(F)[C@@H](O)C[C@@]21C,-3.95%,
Nc1c(Br)cc(Br)cc1CNC1CCC(O)CC1 (centres undefined),-4.63%,
